p53 reactivation – mutant p53 re-activation in reporter cells. H1299 p53-A138V BP100-luciferase reporter, luminescence, 24 h. Potency, µM (highest dose often 92.2 µM), without a hit: top-dose activity change, positive = activation, most hits filed as activators. 320,000 compounds, 0.063% hits. AID 504706; also: % of control where 0% means no effect; nearly all actives have a fitted effect of over 45% in size
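H1299 (p53-null), stable ts p53-A138V + BP100-Luc; 1000 cells/well, Opti-MEM/10% FBS; cpd 4 pt, 1:5; 24 h, 37 deg C, 5% CO2; detection reagent 10 min RT; luminescence.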
GLS inhibitor – inhibitors of human glutaminase (GLS) | O94925 | GLS enzymatic activity, qHTS titration | Potency, µM (series often up to 45.5 µM), for inactives: top-dose activity change, negative = inhibition, hits mostly inhibitors | 410,000 compounds, 0.21% hits; also: % is scaled to controls: 0 for no effect and ±100 for the full control effect
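Glutamate formation by hKGA was monitored fluorometrically using coupled glutamate oxidase, HRP and Amplex Red. Substrate was added as 1 mM L-glutamine solution; incubation was 30 min at RT after an initial read.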
USP2a block – USP2a (human) protease inhibition | O75604 | USP2 core, Ub-CHOP2 coupled fluorogenic reporter, 485/531 | Potency, µM (titrated, usually from 38.3 µM), for the others: at the top dose activity change, negative = inhibition, usual class: inhibitors | 330,000 compounds, 0.01% hits | AID 463254;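 also: plate controls were DMSO wells for no effect and full inhibition by NEM control for full effect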
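Deubiquitinase activity read as fluorescence (485/531 nm) after Ub-CHOP2 cleavage activates the enterokinase reporter on its substrate; USP2 core 10nM, Ub-CHOP2 and substrate 25nM each, 30min compound preincubation then 60min RT; data normalized to NEM, curves fitted.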
Tb PFK block – inhibitors of T. brucei phosphofructokinase. 330,000 compounds, 0.17% hits. O15648. Potency, µM (doses to about 57.5 µM), for inactives: at the top dose activity, negative = inhibition, actives largely listed as inhibitors. T. brucei PFK, ADP-Glo luminescence;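 also: 0% = uninhibited 1x PFK enzyme wells and -100% = no-enzyme wells; nearly all actives have a fitted effect of over 60% in size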
Target sequence (O15648 whole entry, looked up): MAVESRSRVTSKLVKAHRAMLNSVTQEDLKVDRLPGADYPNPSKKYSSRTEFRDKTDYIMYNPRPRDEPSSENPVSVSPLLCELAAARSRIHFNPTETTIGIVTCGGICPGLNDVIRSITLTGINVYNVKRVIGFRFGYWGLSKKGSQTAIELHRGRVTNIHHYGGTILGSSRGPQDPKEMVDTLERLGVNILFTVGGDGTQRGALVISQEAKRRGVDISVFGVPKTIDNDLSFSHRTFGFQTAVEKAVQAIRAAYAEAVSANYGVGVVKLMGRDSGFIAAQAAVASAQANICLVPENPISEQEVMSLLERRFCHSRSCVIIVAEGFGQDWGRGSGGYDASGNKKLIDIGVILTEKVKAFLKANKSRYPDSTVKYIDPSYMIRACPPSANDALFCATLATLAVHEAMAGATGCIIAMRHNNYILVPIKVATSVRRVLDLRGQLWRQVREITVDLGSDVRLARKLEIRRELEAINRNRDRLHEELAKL
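1.25 nM PFK with 0.5 mM F6P and 0.1 mM ATP in 0.1 M TEA pH 8.0, 5 mM MgCl2, incubated 45 min at room temperature; ADP measured by ADP-Glo luminescence; compounds titrated up to 57 uM.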
An asterisk follows results filed as active; ? = inconclusive; . = no result given; ! = a repeat was not active. Sampled rows, rich in hits. Any-hit rate of the full collection: about 0.39%. Calls follow the shape of the dose curve; as a rule, active = well fitted curve in the direction sought with a large enough effect; inconclusive = small, poorly fitted or top-dose-only effect, or another doubt; inactive = no such curve, though single readings can be large; an effect the other way counts as inactive or inconclusive. Potency is read from the fitted curve at half-maximal effect.

SMILES	p53 reactivation	GLS inhibitor	USP2a block	Tb PFK block
CCCn1c(=O)c2ccccc2n2c(=S)[nH]nc12	3%	-24%	-1%	-14%
O=C(Nc1ccc2nc(SCC(=O)N3CCCc4ccccc43)sc2c1)c1cccc(Cl)c1	.	-13%	.	.
O=C1CC(=O)N(Cc2ccco2)C(=O)N1	0%	10µM*	1%	24µM*
COc1ccc(C2c3cccn3CCN2S(=O)(=O)c2ccc([N+](=O)[O-])cc2)cc1 (stereo not given)	.	1%	.	.
COCCCn1nnnc1SCC(=O)Nc1ccc2c(c1)OCCO2	2%	1%	2%	-7%
O=[N+]([O-])c1cc(/C=N\Nc2nccs2)ccc1O	7%	.	?	9.5µM*
CCc1ccc(-c2csc(NC(=O)Oc3ccccc3)n2)cc1	14µM*	-4%	2%	-3%
CCCCn1c(=O)c2ccccc2n2c(=S)[nH]nc12	1%	13µM*	-2%	-2%
CCOC(=O)c1cccc(Nc2cc(C)nc(C)n2)c1	.	8%	.	.
COc1ccc(CNC(=O)c2ccc(Cn3c(=O)c4cccn4c4cccnc43)cc2)c(OC)c1	.	4%	.	.
Cc1ccc(/C=C/C(=O)c2ccc(O)cc2)cc1	11µM*	5%	7%	-2%
O=c1[nH]c(/C=C2\C=Nc3ccccc32)c(O)n1Cc1ccccc1F	-6%	7.9µM*	-1%	-1%
CCOC(=O)c1[nH]c(C)c(C(=O)NCc2ccccc2Cl)c1C	.	0%	.	.
Fc1ccc(-c2cc(-c3nc(-c4ccccc4)no3)[nH]n2)cc1	.	2%	.	.
CCCn1c(N)c(N2CCCCC2)c(=O)n(CC(=O)Nc2ccccc2)c1=O	0%	13%	2%	-7%
CC(C)CCN(C(=O)Nc1ccc(Cl)c(Cl)c1)C1CCN(C(C)C)CC1	.	5%	.	.
CCOc1ccc2nc(N3C(=O)/C(=C/c4ccccc4)NC3=S)sc2c1	13µM*	3%	1%	1%
COc1ccccc1OCCCCn1c(-c2ccc(Cl)cc2)nc2ccccc2c1=O	.	-10%	.	.
COCCNC(=O)C1Nc2ccc(C(F)(F)F)cc2C2C=CCC12 (stereo not given)	.	3%	.	.
Cn1c(N)c(C(=O)COC(=O)c2cc(-c3ccco3)nc3ccccc23)c(=O)n(C)c1=O	-14%	7.9µM*	1%	-2%
CN(C1CCS(=O)(=O)C1)S(=O)(=O)c1ccccc1 (stereo not given)	-1%	16µM*	-1%	0%
COc1ccc(S(=O)(=O)Nc2cc(C)c(O)c(S(=O)(=O)c3ccccc3)c2)cc1	10%	53%	-1%	-4%
O=C(CCCN1CCN(c2ccc(F)cc2)CC1)NC1c2ccccc2CSc2ccccc21 (stereo not given)	.	13%	.	.
O=c1c2ccccc2sn1-c1ccccc1F	.	7.9µM*	.	.
Cc1c2ccccc2cc[n+]1CCCS(=O)(=O)[O-]	6%	-1%	1%	1%
SMILES	p53 reactivation	GLS inhibitor	USP2a block	Tb PFK block
c1ccc(N2CC3CCc4ccccc4C3=N2)cc1 (stereo not given)	45µM*	2%	1%	-1%
COc1cc(/C=C2\SC(c3ccccc3)=NC2=O)cc(Cl)c1O	-4%	8.9µM*	-18%	-15%
Cn1c(=O)n(Cc2ccccc2)c(=O)c2c1nc1n2CCN1Cc1ccco1	0%	?	0%	6%
CN(C1CCS(=O)(=O)C1)S(=O)(=O)c1cccs1 (stereo not given)	-3%	-10%	1%	-1%
Cc1ccc(C)c(S(=O)(=O)N2CCN(C(=O)/C=C/c3ccco3)CC2)c1	16%	-14%	22µM*	?
CCCc1cc(=O)oc2cc(C)c(CN3CCCC3)c(O)c12	2%	10µM*	?	?
C/C=C(\C)C(=O)OC1CC(C)(C)C[C@H]2C3=CC[C@@H]4[C@@]5(C)CCC(O[C@@H]6O[C@@H](C(=O)O)[C@@H](O)C(O[C@@H]7OC[C@H](O)[C@@H](O)[C@@H]7O[C@@H]7OC(CO)C(O)[C@@H](O)[C@@H]7O)C6O[C@@H]6OC(CO)C(O)C(O)C6O)[C@@](C)(CO)[C@@H]5CC[C@]4(C)[C@]3(C)CC(O)[C@@]12CO (stereo not given in full)	5%	13µM*	0%	?
N#CCC(=O)Nc1ccc(C(=O)NNC(=S)NC2CCCCC2)cc1	-4%	18µM*	2%	-1%
COc1ccc(C(=O)N2CCC(c3nc(-c4ccc(S(=O)(=O)N5CCCC5)cc4)no3)CC2)cc1	.	7%	.	.
CCCCNC(=O)CC1N=C2c3ccccc3N=C(SCC(=O)Nc3cccc(OC)c3)N2C1=O (stereo not given)	0%	7.1µM*	2%	-5%
CC1CCCN(c2ccc(N)cc2C(N)=O)C1 (stereo not given)	-1%	7.1µM*	-1%	-3%

Assay outcomes deposited in PubChem by National Center for Advancing Translational Sciences (NCATS).
